The record followed here is PubChem BioAssay AID602393 (Broad Institute, 2012).

Among all 350,000 compounds or so, about 7,000 (2%) were called active. Rule as the data show it: active = activation above about 40%; inconclusive = no clear call, values can overlap the other calls; inactive = below that. The sample as a whole holds a higher share of actives than the screen did.

The experiment in a line: raisers of Bmi1 knock-in reporter signal – mouse ES cells, Bmi1 luciferase knock-in, single point, esBAF inhibitor project, primary screen (AID 602393).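 Also: 0% = median of the plate's neutral control wells and 100% = double that signal; a rise in the Bmi1 reporter signal indicates esBAF inhibition.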 The note with it: 24 h, at 12.5 µM, active compounds read high, 100% = twice the neutral-well signal.
For the molecule `Cc1noc(C)c1S(=O)(=O)Nc1ccc2c(c1)C(=O)N([C@@H](C)CO)C[C@@H](C)[C@@H](CN(C)Cc1ccccc1)OCCCC[C@H](C)O2`, the reporter increase is -1.71% (inactive).

As to `O=C(C[C@@H]1C[C@@H]2c3cc(NC(=O)Cc4ccncc4)ccc3O[C@@H]2[C@H](CO)O1)NCc1cccc(F)c1`, the reporter increase was -1.25% (inactive). The value for `CC(C)C#Cc1cnc2c(c1)C(=O)N([C@@H](C)CO)C[C@@H](C)[C@H](CN(C)C(=O)CCN1CCCCC1)O2` was 0.29% (inactive); that for `Cc1ccc(S(=O)(=O)Oc2ccc(/C=N/NC(=O)c3ccncc3)cc2)cc1` was 4.2% (inactive). Take `O=C(NCC1CCCCC1)NCC1CCCCC1`: the reporter increase was 44.8% (active). Consider `O=C(COC(=O)c1ccccc1C(=O)c1ccccc1)c1ccco1`, for which the reporter increase was -5.33% (inactive). The result for `Cc1ccc(CNC(=O)C(=O)c2cn(CC(=O)N3CCOCC3)c3ccccc23)cc1` reads 20.4% (inactive); that for `CCOC(=O)Cc1csc(NC(=O)Nc2ccccc2)n1`, 47.4% (active). Consider `O=C(Nc1ccc(C(=O)NCc2ccccc2Cl)cc1)C1=CSCCO1`, for which the reporter increase is 44% (active). Regarding `COc1ccc(C2CC(c3cccc(OC)c3)=NN2c2ccc(S(N)(=O)=O)cc2)cc1` (centres undefined), the reporter increase is 4.76% (inactive). Turning to `Cc1ccc(S(=O)(=O)c2c(COC(=O)c3cccc(Cl)c3)c(-c3ccccc3)nn2C)cc1`, the reporter increase is 12.1% (inactive). On to `Cc1ccc(S(=O)(=O)NCC[C@@H]2CC[C@@H](NC(=O)CCN3CCCCC3)[C@@H](CO)O2)cc1`, for which the reporter increase is -6.37% (inactive). Turning to `Brc1ccccc1/C=N/Nc1nc2ccccc2o1`, the reporter increase was 66.2% (active). Turning to `C[C@H]1CN([C@@H](C)CO)C(=O)c2cccc(NC(=O)Nc3ccccc3)c2O[C@H]1CN(C)Cc1ccc(C(F)(F)F)cc1`, the reporter increase is -0.852% (inactive). `CO[C@@H]1CN(C)C(=O)c2ccc(NS(C)(=O)=O)cc2OC[C@@H](C)N(CC2CC2)C[C@@H]1C`: the reporter increase is 1.93% (inactive).

Turning to `COc1cccc(OC)c1C(=O)Nc1nnc(C(C)C)s1`, the reporter increase is 4.44% (inactive). The result for `COc1ccc(S(=O)(=O)Nc2ccc3c(c2)C(=O)N([C@@H](C)CO)C[C@H](C)[C@H](CN(C)Cc2ccc(C(=O)O)cc2)OCCCC[C@@H](C)O3)cc1` reads 6.21% (inactive); that for `CC(=O)Nc1ccc(/C=N/NC(=O)c2cccs2)cc1`, 48.3% (active); that for `COc1ccc(Cc2nnc(NC(=O)c3cc(OC)c(OC)c(OC)c3)s2)cc1OC`, -8.39% (inactive). Turning to `COc1ccc2nc(N3CCN(C(=O)c4ccc([N+](=O)[O-])o4)CC3)sc2c1`, the reporter increase was -6.63% (inactive). The value for `O=C(NN=Cc1ccc2c(c1)CCC2)c1ccccc1O` was 59.3% (active); that for `C[C@@H]1CN([C@@H](C)CO)C(=O)c2cc(NC(=O)Nc3ccc4c(c3)OCO4)ccc2O[C@@H](C)CCCCO[C@@H]1CN(C)C(=O)Nc1ccc2c(c1)OCO2` was 64.3% (active); that for `CCC(=O)N1C[C@@H](C)[C@H](OC)CN(C)C(=O)c2cc(NC(=O)c3cc(C)on3)ccc2OC[C@@H]1C` was 6.47% (inactive). Take `COc1ccccc1C(=O)N1C[C@H]2[C@@H](c3ccccc31)[C@H](CO)N2C(=O)C1CC1`: the reporter increase is -3.8% (inactive). On to `CC=Cc1ccc2n(c1=O)C[C@H]1[C@H](CO)[C@@H](C(=O)NC3CCCC3)N(Cc3ccncc3)[C@@H]21` (mixture of isomers), for which the reporter increase is -6.02% (inactive). For `Cc1ccccc1OCC(=O)Nc1nc(C)c(C(=O)N(C)C)s1`, the reporter increase is 9.35% (inactive). For `C[C@H](NC(=O)C[C@@H]1CC[C@@H]2[C@H](COC[C@@H](O)CN2C(=O)Nc2cc(Cl)cc(Cl)c2)O1)c1ccccc1`, the reporter increase is -3.61% (inactive). Turning to `C[C@@H]1CN([C@@H](C)CO)C(=O)Cc2cc(NC(=O)C3CCCCC3)ccc2O[C@H]1CN(C)C(=O)Nc1ccccc1`, the reporter increase was 0.449% (inactive). In the case of `CCOC(=O)CSc1nnc(CNc2ccc(F)cc2)o1`, the reporter increase is 4.3% (inactive).

As to `COc1ccc(C(=O)Nc2ccc3c(c2)OCO3)cc1OC`, the reporter increase is 53.2% (active).

For `C[C@@H]1CN([C@H](C)CO)C(=O)c2cc(NC(=O)c3ccncc3)ccc2O[C@H]1CN(C)C(=O)Nc1ccc(C(F)(F)F)cc1`, the reporter increase was 8.53% (inactive). As for `COc1ccc(Nc2ncnc3sc(C)cc23)cc1`, the reporter increase was 66.1% (active). Consider `CC(C)c1cccc(-c2csc(C(O)c3ccccc3)n2)c1` (centres undefined), for which the reporter increase was 38.6% (inactive). The value for `Cc1cccc(C)c1NC(=O)COC(=O)c1c(C)nn(-c2ccccc2)c1C` was -0.0425% (inactive); that for `Cc1ccc(NC(=O)c2ccc(Cl)nc2)cc1S(=O)(=O)N1CCOCC1` was 0.751% (inactive); that for `O=C(C[C@@H]1C[C@@H]2c3cc(NC(=O)C4CCOCC4)ccc3O[C@@H]2[C@@H](CO)O1)NC1CCCCC1` was 5.22% (inactive). The result for `O=C(c1cc(COc2ccc(F)c(F)c2)on1)N1CCOCC1` reads 37.7% (inactive). The result for `O=C(NCCCN1CCOCC1)c1cc(-c2ccccc2F)no1` reads 19.6% (inactive); that for `COc1cc(NC(=O)c2ccc(-c3csc(C)n3)cc2)c(OC)cc1Cl`, 23.9% (inactive). In the case of `O=C(CC(O)(C(F)(F)F)C(F)(F)F)Nc1ccc(Cl)c(Cl)c1`, the reporter increase is -47.8% (inactive). For `COc1ccc(C(=O)Nc2ccc3c(c2)OC[C@H](C)N(C(C)=O)C[C@@H](C)[C@H](OC)CN(C)C3=O)cc1`, the reporter increase is -0.383% (inactive). Regarding `O=C(NCCc1ccccc1)c1cccc(NC(=O)c2ccccc2)c1`, the reporter increase is 42.6% (active). With `Cc1occc1C(=O)Nc1cccc(Cn2cccn2)c1`, the reporter increase is 10.4% (inactive). The value for `CC(C)(C)OC(=O)N1CCC(C(=O)Nc2cccc(C(=O)NCCc3ccccc3)c2)CC1` was 24.1% (inactive).

In the case of `C[C@H](CO)N1C[C@H](C)[C@@H](CN(C)C(=O)c2ccncc2)Oc2cc(C3=CCCCC3)ccc2S1(=O)=O`, the reporter increase is 2.87% (inactive).

With `COC(=O)Cc1c(C)c2ccc(OCC(=O)NCc3ccc4c(c3)OCO4)cc2oc1=O`, the reporter increase was 4.08% (inactive).

As for `Fc1ccc2cnc(-c3ccccc3)cc2c1`, the reporter increase is 58.8% (active).

Turning to `O=C(CSCc1cccs1)N1CCCC1`, the reporter increase is 33.4% (inactive). The value for `COCC(=O)N1C[C@H](C)[C@@H](OC)CN(C)C(=O)c2cc(NC(=O)c3ccc(OC)cc3)ccc2OC[C@H]1C` was -1.57% (inactive); that for `Cc1ccc(N2CCN(/N=C/c3cccs3)CC2)cc1` was 13.6% (inactive).

Regarding `C[C@@H]1CN([C@H](C)CO)C(=O)c2cccc(NS(=O)(=O)c3ccc(F)cc3)c2O[C@@H]1CN(C)S(=O)(=O)c1ccc(Cl)cc1`, the reporter increase was 0.559% (inactive).

Regarding `O=C(COC(=O)c1ccc(O)cc1O)NC(=O)c1ccccc1`, the reporter increase was -3.35% (inactive). The value for `Cc1noc(C)c1NC(=O)N[C@@H]1C=C[C@H](CC(=O)N2CCCCC2)O[C@H]1CO` was -4.9% (inactive); that for `COCn1c(COc2ccccc2)nc2ccccc21` was 80.5% (active); that for `O=C(CN1CCN(c2ccc(Cl)cc2)CC1)c1ccccc1` was -0.082% (inactive). `Cc1ccc(NC(=O)C2CC(=O)N(c3ccc4c(c3)OCCO4)C2)cc1S(=O)(=O)N1CCCCCC1` (centres undefined): the reporter increase is 1.1% (inactive).

For `COc1ccccc1-c1ccc2c(c1)[C@H]1[C@H](CCN1S(=O)(=O)c1ccccc1)[C@@H](CO)N2`, the reporter increase was -9.94% (inactive).

With `C[C@@H]1CCCCO[C@H](CN(C)S(=O)(=O)c2ccccc2)[C@H](C)CN([C@@H](C)CO)C(=O)c2cc(N(C)C)ccc2O1`, the reporter increase was -0.863% (inactive). For `CCC(=O)Nc1ccc2c(c1)C(=O)N(C)C[C@@H](OC)[C@@H](C)CN(Cc1ccccc1OC)[C@H](C)CO2`, the reporter increase was -3.34% (inactive). The result for `COCC(=O)Nc1ccc2c(c1)C(=O)N(C)C[C@@H](OC)[C@H](C)CN(C(=O)CC1CC1)[C@H](C)CO2` reads 0.458% (inactive); that for `COc1ccccc1-c1cn(CC[C@H]2CC[C@H](NC(=O)Cc3ccccn3)[C@H](CO)O2)nn1`, 0.363% (inactive); that for `CCc1ccccc1OCC(=O)Nc1nnc(C2CC2)s1`, 1.33% (inactive). In the case of `O=C(c1cc(COc2c(F)cccc2F)on1)N1CCSCC1`, the reporter increase is 53.1% (active). In the case of `O=c1cc(CN2CCCCCCC2)c2c(ccc3ccccc32)o1`, the reporter increase is 2.61% (inactive).

Consider `Fc1ccccc1COc1cccc2cccnc12`, for which the reporter increase was 45.7% (active). For the molecule `C[C@@H]1CN([C@H](C)CO)S(=O)(=O)c2ccc(C3=CCCC3)cc2O[C@H]1CN(C)C(=O)CC1CC1`, the reporter increase is -4.31% (inactive). With `Cn1cnc(S(=O)(=O)N2C[C@@H](O)COC[C@H]3O[C@H](CC(=O)N4CCN(c5ccccc5)CC4)CC[C@@H]32)c1`, the reporter increase is 0.849% (inactive). For `C[C@@H]1CCCCO[C@H](CN(C)S(=O)(=O)c2cccs2)[C@H](C)CN([C@@H](C)CO)C(=O)c2cc(NC(=O)Nc3ccc4c(c3)OCO4)ccc2O1`, the reporter increase was 3.42% (inactive). With `Cc1cc2c(=O)n(C)c(SCC(=O)c3cc4ccccc4o3)nc2s1`, the reporter increase was -5.28% (inactive). On to `COCC(=O)N[C@@H]1C=C[C@@H](CC(=O)N2CCCCC2)O[C@@H]1CO`, for which the reporter increase is 0.0415% (inactive).

Take `CCn1nc(C)c(/C=N/NC(=O)Cc2ccc(Cl)cc2)c1C`: the reporter increase was 64.3% (active). The value for `C[C@@H]1CN([C@@H](C)CO)C(=O)c2cc(NS(=O)(=O)c3ccccc3)ccc2O[C@@H](C)CCCCO[C@@H]1CN(C)S(=O)(=O)c1cccs1` was 6.97% (inactive). The result for `COc1cccc(-c2cnc3c(NC(C)=O)cc(-c4cccc(NC(C)=O)c4)cn23)c1` reads 6.31% (inactive); that for `CN(C)C(=O)CCc1ccc2c3c([nH]c2c1)[C@]1(CCc2ccccc2)[C@@H](C(=O)N2CCCCC2)C[C@H](CC(=O)NCCC2=CCCCC2)C(=O)N1CC3`, 67.9% (active); that for `O=C(NC1CCCC1)[C@H]1[C@H](CO)[C@H]2Cn3c(ccc(-c4ccccc4F)c3=O)[C@@H]1N2C(=O)CC1CC1`, -2.95% (inactive). Turning to `C[C@@H]1CN([C@H](C)CO)C(=O)c2cc(C#CC3CC3)cnc2O[C@H]1CN(C)C(=O)CC1CC1`, the reporter increase was 3.96% (inactive). `COCCCNC(=O)c1cccc2c(-c3ccc(O)c(OC)c3)coc12`: the reporter increase was 12.3% (inactive). `CCCOc1cccc(C(=O)Nc2nnn(CCC)n2)c1`: the reporter increase is 52.7% (active). Regarding `CN1CCN(S(=O)(=O)c2ccc(NC(=O)c3ccco3)cc2)CC1`, the reporter increase was 7.27% (inactive).

On to `Cc1c(C(=O)NCCN2CCOCC2)sc2nc(-c3ccc(F)cc3)cn12`, for which the reporter increase is 2.29% (inactive). As to `CC1(C)CC(CC(=O)O)C(=O)O1` (centres undefined), the reporter increase is 3.84% (inactive). The value for `C[C@H]1CN([C@@H](C)CO)C(=O)c2cccc(NS(=O)(=O)c3cccs3)c2O[C@H]1CN(C)C(=O)Nc1ccccc1` was -1.97% (inactive).

For the molecule `COc1ccccc1-c1cc(C(=O)N2CCCCC2)no1`, the reporter increase is 52.4% (active). With `C/C=C/c1cnc2c(c1)C(=O)N([C@@H](C)CO)C[C@H](C)[C@H](CN(C)C(=O)CN1CCOCC1)O2`, the reporter increase is 1.11% (inactive).
